This note sets out measurements from ChEMBL document CHEMBL4296182, “CO-ADD screening of NIH NCI Diversity Set V”.

For one experiment, the system named is Staphylococcus aureus. Briefly: Antibacterial activity against Staphylococcus aureus MRSA ATCC 43300 (CO-ADD:GP_020); MIC in CAMBH media using NBS plates, by Resazurin F(560/590). Type of experiment: functional. Conditions: Concentration 20 uM, ASSAY_TEST Inhibition of Bacterial Growth, detection method Resazurin, Fluorescence (ex560/em590), MEDIA CAMHB, plate type 384well, CORNING #3640, time 18 hr.

The next experiment has as its system Acinetobacter baumannii. Briefly: Antibacterial activity against Acinetobacter baumannii ATCC 19606 (CO-ADD:GN_034); MIC in CAMBH media using NBS plates, by Resazurin F(560/590). Conditions: Concentration 20 uM, ASSAY_TEST Inhibition of Bacterial Growth, detection method Resazurin, Fluorescence (ex560/em590), MEDIA CAMHB, plate type 384well, CORNING #3640, time 18 hr. The experiment is classed as functional.

For the next experiment, the system named is Escherichia coli. Briefly: Antibacterial activity against Escherichia coli ATCC 25922 (CO-ADD:GN_001); MIC in CAMBH media using NBS plates, by Resazurin F(560/590). Conditions: Concentration 20 uM, ASSAY_TEST Inhibition of Bacterial Growth, detection method Resazurin, Fluorescence (ex560/em590), MEDIA CAMHB, plate type 384well, CORNING #3640, time 18 hr. Type of experiment: functional.

The test system of another experiment is Klebsiella pneumoniae. Conditions: Concentration 20 uM; ASSAY_TEST Inhibition of Bacterial Growth; detection method Absorption (OD600); MEDIA CAMHB; plate type 384well; NBS; CORNING #3640; time 18 hr.
The test system of a further experiment is Candida albicans. Conditions: 20 µM.
The test system of the next experiment is Cryptococcus neoformans. Conditions: Concentration 20 uM; ASSAY_TEST Inhibition of Fungal Growth; detection method Resazurin; Absorption (OD600-OD570); plate type 384well; NBS; CORNING #3640.

For part of these data: Potency and affinity values are given separately.

As for `CNc1ccc(/N=N/c2cc[n+]([O-])cc2C)cc1C`, the Inhibition with Staphylococcus aureus is -1.07%; in the experiment with Acinetobacter baumannii it was -11.34%; in the experiment with Escherichia coli it was 7.82%; in the experiment on Klebsiella pneumoniae it was 8.63%; in the experiment on Candida albicans, -0.41%; in the experiment with Cryptococcus neoformans, -28.56%.
Regarding `c1ccc2c(c1)-c1cccc3cncc-2c13`, the Inhibition in the experiment with Staphylococcus aureus was 1.08%; in the experiment with Acinetobacter baumannii, -2.19%; with Escherichia coli, 3.18%; in the experiment with Klebsiella pneumoniae it was 7.94%; in the experiment on Candida albicans, 12.2%; in the experiment on Cryptococcus neoformans, -10.41%.
With `COc1cccc(-c2nnc(N)o2)c1`, the Inhibition with Staphylococcus aureus was 11.58%; with Acinetobacter baumannii, -10.93%; with Escherichia coli, 4.71%; in the experiment on Klebsiella pneumoniae, 8.97%; in the experiment on Candida albicans, 1.68%; in the experiment with Cryptococcus neoformans, -2.41%.
With `CSc1cccc(NC(=O)N2CCN(C)CC2)c1`, the Inhibition in the experiment with Staphylococcus aureus was 0.63%; with Acinetobacter baumannii, -10.8%; in the experiment with Escherichia coli, 6.03%; in the experiment with Klebsiella pneumoniae it was 6.8%; with Candida albicans, 3.78%; with Cryptococcus neoformans, -18.46%.
Take `O=C1CCCc2cc3c(cc21)CC1(C3)Cc2cc3c(cc2C1)C(=O)CCC3`: the Inhibition is 15.97% with Staphylococcus aureus; -9.78% with Acinetobacter baumannii; 9.88% in the experiment with Escherichia coli; 10.84% in the experiment with Klebsiella pneumoniae; 3.32% with Candida albicans; -3.34% in the experiment on Cryptococcus neoformans.
Take `Oc1cccc2cnccc12`: the Inhibition is -5.81% in the experiment with Staphylococcus aureus; 3.26% with Acinetobacter baumannii; 3.71% in the experiment on Escherichia coli; 12.61% in the experiment with Klebsiella pneumoniae; 1% in the experiment with Candida albicans; 3.35% in the experiment on Cryptococcus neoformans.
With `COc1cccc(/C=C/c2nccc3ccccc23)c1OC`, the Inhibition in the experiment with Staphylococcus aureus was 13.01%; with Acinetobacter baumannii, 1.37%; in the experiment with Escherichia coli it was 11.96%; in the experiment on Klebsiella pneumoniae it was 0.37%; with Candida albicans it was 0.68%; in the experiment with Cryptococcus neoformans, -13.37%.
On to `CSc1cccc(NC(=O)Nc2nc3c(C)cccc3s2)c1`, for which the Inhibition was -3.9% in the experiment with Staphylococcus aureus; 2.69% in the experiment with Acinetobacter baumannii; 8.83% in the experiment with Escherichia coli; 7.86% in the experiment with Klebsiella pneumoniae; -0.92% in the experiment with Candida albicans; -2.59% in the experiment with Cryptococcus neoformans.
With `Cc1ccc([N+](=O)[O-])cc1NC(=O)Nc1cccc(F)c1`, the Inhibition is 33.45% in the experiment on Staphylococcus aureus; -10.69% in the experiment on Acinetobacter baumannii; 8.59% in the experiment on Escherichia coli; 12.62% in the experiment on Klebsiella pneumoniae; 18.3% in the experiment on Candida albicans; -9.48% with Cryptococcus neoformans.
Consider `CCCCn1ccnc1C`, for which the Inhibition in the experiment with Staphylococcus aureus is -0.22%; in the experiment with Acinetobacter baumannii, -5.26%; in the experiment on Escherichia coli, 4.7%; with Klebsiella pneumoniae, 8.98%; in the experiment with Candida albicans, 0.01%; in the experiment with Cryptococcus neoformans it was -3.23%.
On to `Cc1ccc(NC(=O)Nc2cccnc2)cc1NC(=O)Nc1cccnc1`, for which the Inhibition in the experiment on Staphylococcus aureus was 4.86%; in the experiment on Acinetobacter baumannii it was 3.3%; in the experiment on Escherichia coli, 5.1%; in the experiment with Klebsiella pneumoniae, 8.48%; with Candida albicans it was -3.78%; in the experiment with Cryptococcus neoformans it was -10.14%.
For the compound `Oc1ccc(Cl)nn1`, the Inhibition is 1.52% with Staphylococcus aureus; -4.23% with Acinetobacter baumannii; 4.23% in the experiment on Escherichia coli; 8.48% with Klebsiella pneumoniae; 0.96% in the experiment on Candida albicans; 1.34% in the experiment on Cryptococcus neoformans.
Consider `COC(=O)Cc1[nH]c(Cl)nc1C(N)=O`, for which the Inhibition was -16.49% with Staphylococcus aureus; -11.06% in the experiment with Acinetobacter baumannii; -2.69% in the experiment on Escherichia coli; 2.53% with Klebsiella pneumoniae; 1.21% in the experiment with Candida albicans; 7.24% in the experiment on Cryptococcus neoformans.
Consider `CC1(C)SC(C)(C)N(C=O)C1C(=O)O` (centres undefined), for which the Inhibition in the experiment on Staphylococcus aureus was -0.19%; in the experiment on Acinetobacter baumannii, -4.51%; in the experiment with Escherichia coli, 4.94%; with Klebsiella pneumoniae, 4.48%; with Candida albicans, 1.14%; with Cryptococcus neoformans it was -3.91%.
Turning to `CSc1nc2nc(C(O)c3ccccc3)nc-2c[nH]1` (centres undefined), the Inhibition in the experiment on Staphylococcus aureus is 9.64%; with Acinetobacter baumannii, 6.4%; in the experiment with Escherichia coli, -14.24%; in the experiment with Klebsiella pneumoniae, 16.25%; in the experiment on Candida albicans, 8.94%; with Cryptococcus neoformans, 28.87%.
As to `CN1CCC(=C2c3ccccc3C(O)c3ccccc32)CC1` (centres undefined), the Inhibition with Staphylococcus aureus is 1.61%; with Acinetobacter baumannii, -19.91%; with Escherichia coli it was 15.16%; with Klebsiella pneumoniae, 2.29%; in the experiment on Candida albicans it was 0.03%; in the experiment with Cryptococcus neoformans it was -16.59%.
Take `CCOC(=O)c1c[nH]nc1O`: the Inhibition in the experiment with Staphylococcus aureus was 2.24%; in the experiment with Acinetobacter baumannii it was -6.35%; with Escherichia coli it was -2.97%; in the experiment with Klebsiella pneumoniae, 21.4%; in the experiment with Candida albicans, -1.88%; in the experiment with Cryptococcus neoformans, 1.44%.
As to `Cc1ccc(NC(=O)N2CCCCC2)cc1[N+](=O)[O-]`, the Inhibition in the experiment with Staphylococcus aureus is 0.24%; with Acinetobacter baumannii, -10.39%; with Escherichia coli, 3.85%; with Klebsiella pneumoniae, 3.41%; in the experiment with Candida albicans, 6.56%; in the experiment with Cryptococcus neoformans, -11.71%.
On to `Cc1cccc(N=C(S)Nc2cccc(C)n2)n1`, for which the Inhibition with Staphylococcus aureus was 2.02%; in the experiment with Acinetobacter baumannii, 12.82%; with Escherichia coli it was 3.58%; with Klebsiella pneumoniae, 8.62%; in the experiment on Candida albicans, 3.4%; in the experiment with Cryptococcus neoformans it was -9.05%.
